From PubChem BioAssay (Tox21)
“And” between values parts separate entries of the source, which are not always exact repeats. Equal values may be shown once. Records with an inconclusive call do not appear. The source made the active and inactive calls. Unless noted, calls come from the whole dose curve; as a rule, active = well fitted curve in the direction sought with a large enough effect in the repeat runs; inconclusive = weak or mixed curves; inactive = no such curve, though single readings can be large; an effect the other way counts as inactive or inconclusive.

Columns and labels:
[1] = target: Estrogen receptor (Homo sapiens) (UniProt P03372); test: qHTS assay to identify small molecule antagonists of the estrogen receptor alpha (ER-alpha) signaling pathway using the BG1 cell line in the presence of 0.1 nM 17-beta-estradiol (AID 1259244); note: nearly all actives have a fitted effect of over 50% in size; note: potency is the fitted concentration of half-maximal effect
Sequence of Estrogen receptor (Homo sapiens) (P03372 whole entry, looked up): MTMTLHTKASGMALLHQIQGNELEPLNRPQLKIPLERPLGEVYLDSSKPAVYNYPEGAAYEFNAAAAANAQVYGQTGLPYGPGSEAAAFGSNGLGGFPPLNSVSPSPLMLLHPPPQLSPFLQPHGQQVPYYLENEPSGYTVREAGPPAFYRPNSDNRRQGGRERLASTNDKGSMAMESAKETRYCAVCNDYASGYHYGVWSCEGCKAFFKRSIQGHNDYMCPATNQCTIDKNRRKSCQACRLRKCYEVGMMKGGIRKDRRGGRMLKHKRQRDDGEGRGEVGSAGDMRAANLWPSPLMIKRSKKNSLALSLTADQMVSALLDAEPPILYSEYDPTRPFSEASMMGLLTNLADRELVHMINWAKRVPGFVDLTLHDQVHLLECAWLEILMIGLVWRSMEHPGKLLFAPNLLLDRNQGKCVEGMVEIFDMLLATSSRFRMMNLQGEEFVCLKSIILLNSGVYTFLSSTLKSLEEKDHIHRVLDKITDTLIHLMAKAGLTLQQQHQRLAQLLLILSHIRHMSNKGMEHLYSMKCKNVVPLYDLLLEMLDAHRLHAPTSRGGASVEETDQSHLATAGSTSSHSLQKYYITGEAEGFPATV
How it was run: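 Luminescence after ONE-Glo (30 min, room temperature) measured ERE-luciferase activity in VM7Luc4E2 cells treated 22 h with compound and 0.1 nM final 17beta-estradiol as stimulator.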

[2] = qHTS assay to identify small molecule phospholipidosis (PLD) inducers (AID 1259344; active = well fitted curve in the direction sought with a large enough effect; an effect the other way counts as inactive or inconclusive)
How it was run: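 Phospholipid accumulation was scored by imaging: fixed, Hoechst-counterstained HepG2 cells stained with LipidTOX Red after 24 h compound exposure at 37 C. Read-outs were pit count and pit intensity per well or per cell, with amiodarone and DMSO controls.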

[3] = qHTS assay to identify small molecule HDAC inhibitors (AID 1259364); note: potency is the fitted concentration of half-maximal effect;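 note: wild-type HCT-116 cells with endogenous class I/II HDAC activity; nearly all actives have a fitted effect of over 45% in size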
How it was run: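 HCT-116 (wild type), 1,500 cells/well, overnight; compound 2 hr 37C 5% CO2; HDAC-Glo I/II reagent 30 min RT; luminescence readout.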

[4] = qHTS assay to identify small molecule HDAC inhibitors - cell viability counter screen (AID 1259365); note: series mostly up to about 92 µM; nearly all actives have a fitted effect of over 50% in size
How it was run: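 CellTiter-Glo luminescence (30 min, room temperature) reported viability after a 2 h compound exposure at 37 C. Cells: wild-type HCT-116, 1,500 per well, seeded the night before.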

[5] = qHTS assay to identify small molecule antagonists of the sonic hedgehog signaling (Shh) pathway - cell viability counter screen (AID 1259367); note: nearly all actives have a fitted effect of over 55% in size; note: potency is the fitted concentration of half-maximal effect
How it was run: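 Viability was read by CellTiter-Fluor fluorescence in the same wells, reagent added 23 hr into compound treatment and incubated 1 hr at 37C. The 3T3 Gli1-Luc reporter cells (2,000/well) received conditioned medium after compound and ran 24 hr.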

[6] = qHTS assay to identify small molecule agonists of the sonic hedgehog signaling (Shh) pathway (AID 1259368; calls by dose curve; note: nearly all actives have a fitted effect of over 15% in size; note: potency is the fitted concentration of half-maximal effect)
How it was run: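 Read-out: firefly luciferase luminescence from a Gli1 response element reporter stably integrated in NIH/3T3-derived 3T3Gli1-Luc cells, measured 30 min at room temperature after reagent addition. Compound exposure lasted 24 hr at 37 C, 5% CO2.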

[7] = target: Estrogen receptor beta (Homo sapiens) (UniProt Q92731); test: qHTS assay to identify small molecule agonists of the estrogen receptor beta (ER-beta) signaling pathway (AID 1259377; active = well fitted activation curve with a large enough effect in the signal ratio in the repeat runs, not every such curve was filed as active; the % refers to the signal ratio)
Sequence of Estrogen receptor beta (Homo sapiens) (Q92731 whole entry, looked up): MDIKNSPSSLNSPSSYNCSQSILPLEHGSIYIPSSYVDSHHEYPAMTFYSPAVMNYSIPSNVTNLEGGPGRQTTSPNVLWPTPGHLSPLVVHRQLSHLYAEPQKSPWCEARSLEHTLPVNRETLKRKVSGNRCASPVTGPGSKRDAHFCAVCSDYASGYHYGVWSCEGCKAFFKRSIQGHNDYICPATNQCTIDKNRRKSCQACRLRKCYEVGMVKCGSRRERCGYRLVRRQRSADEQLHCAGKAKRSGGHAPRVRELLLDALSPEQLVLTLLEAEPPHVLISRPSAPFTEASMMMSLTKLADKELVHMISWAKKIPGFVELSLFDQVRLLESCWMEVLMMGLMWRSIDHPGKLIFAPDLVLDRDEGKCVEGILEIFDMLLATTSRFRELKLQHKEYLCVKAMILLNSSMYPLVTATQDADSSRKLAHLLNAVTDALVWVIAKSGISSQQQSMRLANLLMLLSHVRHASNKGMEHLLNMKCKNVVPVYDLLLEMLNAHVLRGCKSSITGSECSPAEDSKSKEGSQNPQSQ
How it was run: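 Ratiometric beta-lactamase FRET read-out came after 2 h substrate loading at room temperature. It followed 16 h compound treatment at 37C of GripTite HEK293T cells carrying a UAS-bla reporter, plated in 2% charcoal-stripped FBS medium.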

[8] = qHTS assay to identify small molecule agonists of the estrogen receptor beta (ER-beta) signaling pathway - cell viability counter screen (AID 1259380); note: nearly all actives have a fitted effect of over 30% in size; note: potency is the fitted concentration of half-maximal effect
How it was run: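 Luminescence read-out (CellTiter-Glo, 30 min, room temp) taken in the same wells as the beta-lactamase reporter assay; ER-beta-UAS-bla HEK293T cells exposed to DMSO-dissolved compounds for 16 hr at 37C in 2% charcoal-stripped FBS medium.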

[9] = qHTS assay to identify small molecule antagonists of the estrogen receptor beta (ER-beta) signaling pathway - cell viability counter screen (AID 1259382); note: nearly all actives have a fitted effect of over 55% in size; note: potency is the fitted concentration of half-maximal effect
How it was run: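 Luminescent ATP read-out (CellTiter-Glo, 30 min, RT) taken in the same wells as the bla reporter assay. HEK293T ER-beta-UAS-bla cells in 2% charcoal-stripped FBS were exposed to compounds with 1nM E2 for 16 hr at 37C.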

[10] = target: Estrogen receptor (Homo sapiens) (UniProt P03372); test: qHTS assay to identify small molecule agonists of the estrogen receptor alpha (ER-alpha) signaling pathway in the presence of an antagonist (AID 1259383; calls by dose curve; note: top concentration of the series differs between compounds; nearly all actives have a fitted effect of over 15% in size)
How it was run: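 Luciferase luminescence (ONE-Glo, 30min at room temperature) measured in VM7Luc4E2 cells after 22hr compound exposure at 15 concentrations, with 10.0nM ICI-182,780 final present; cells express endogenous ER-alpha and carry four EREs upstream of luciferase.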

[11] = qHTS assay to identify small molecule agonists of the estrogen receptor alpha (ER-alpha) signaling pathway in the presence of an antagonist - cell viability counter screen (AID 1259386);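 note: cells exposed to compounds for 22 h at 37 °C before the viability read; nearly all actives have a fitted effect of over 30% in size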; note: potency is the fitted concentration of half-maximal effect
How it was run: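 Read-out: CellTiter-Fluor fluorescence after 1hr reagent incubation, measured in the same wells as the luciferase readout. VM7Luc4E2 cells were exposed to 15 compound concentrations with 10.0nM ICI-182,780 for 22hr at 37C.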

[12] = target: Progesterone receptor (Homo sapiens) (UniProt P06401); test: qHTS assay to identify small molecule agonists of the progesterone receptor (PR) signaling pathway (AID 1346784; calls by dose curve; note: nearly all actives have a fitted effect of over 30% in size)
Sequence of Progesterone receptor (Homo sapiens) (P06401 whole entry, looked up): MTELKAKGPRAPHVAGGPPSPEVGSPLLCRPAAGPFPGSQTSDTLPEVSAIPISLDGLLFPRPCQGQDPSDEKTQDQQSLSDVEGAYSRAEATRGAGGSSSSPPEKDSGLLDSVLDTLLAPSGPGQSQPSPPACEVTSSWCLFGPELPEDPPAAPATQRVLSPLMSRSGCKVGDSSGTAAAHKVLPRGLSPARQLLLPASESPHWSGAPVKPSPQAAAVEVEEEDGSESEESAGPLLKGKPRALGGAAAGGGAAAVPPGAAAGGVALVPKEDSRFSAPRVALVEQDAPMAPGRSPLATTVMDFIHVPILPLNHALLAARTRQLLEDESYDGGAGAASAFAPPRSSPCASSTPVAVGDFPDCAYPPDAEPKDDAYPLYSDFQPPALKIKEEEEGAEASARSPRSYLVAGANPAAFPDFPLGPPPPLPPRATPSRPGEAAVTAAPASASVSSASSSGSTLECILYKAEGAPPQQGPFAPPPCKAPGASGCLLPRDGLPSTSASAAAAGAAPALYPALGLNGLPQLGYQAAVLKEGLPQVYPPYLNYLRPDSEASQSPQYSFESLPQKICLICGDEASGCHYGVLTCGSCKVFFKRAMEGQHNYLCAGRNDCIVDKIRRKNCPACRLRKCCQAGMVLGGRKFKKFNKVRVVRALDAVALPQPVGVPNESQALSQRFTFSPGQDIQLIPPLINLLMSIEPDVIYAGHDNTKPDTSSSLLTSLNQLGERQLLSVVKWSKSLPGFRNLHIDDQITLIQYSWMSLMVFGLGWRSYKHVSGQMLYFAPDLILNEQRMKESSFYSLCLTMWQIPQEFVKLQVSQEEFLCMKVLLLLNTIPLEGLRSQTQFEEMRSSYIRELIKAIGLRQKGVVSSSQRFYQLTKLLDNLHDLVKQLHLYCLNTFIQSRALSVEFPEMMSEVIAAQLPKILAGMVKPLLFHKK
How it was run: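 Agonist qHTS: compounds pinned onto 3,000 PR-UAS-bla HEK 293T cells per well in charcoal-stripped serum medium, 16hr at 37C, then beta-lactamase activity measured by LiveBLAzer FRET fluorescence after 2 hours at room temperature.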

[13] = qHTS assay to identify small molecule agonists of the androgen receptor (AR) signaling pathway in the presence of an antagonist - cell viability counter screen (AID 1259379); note: nearly all actives have a fitted effect of over 25% in size; note: potency is the fitted concentration of half-maximal effect
How it was run: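 Viability counter screen: CellTiter-Fluor fluorescence, measured in the same wells as the luciferase read-out. MDA-kb2 cells, 3,000/well, with nilutamide at 3.0uM final and compounds at 15 concentrations, 16 hr at 37C, 0% CO2.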

[14] = qHTS assay to identify small molecule agonists or antagonists of the thyroid stimulating hormone receptor (TSHR) signaling pathway - wild type cell line counter screen (AID 1259384; calls by dose curve)
How it was run: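 Counter screen in untransfected Hek293: compounds (15-point titration, triplicate) plus phosphodiesterase inhibitor Ro20-1724 added after 18 h plating; 30 min RT. Intracellular cAMP via competitive d2/cryptate immunoassay, 1 h incubation.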

[15] = target: Thyrotropin receptor (Homo sapiens) (UniProt P16473); test: qHTS assay to identify small molecule antagonists of the thyroid stimulating hormone receptor (TSHR) signaling pathway (AID 1259385; calls by dose curve; note: nearly all actives have a fitted effect of over 20% in size; note: potency is the fitted concentration of half-maximal effect)
Sequence of Thyrotropin receptor (Homo sapiens) (P16473 whole entry, looked up): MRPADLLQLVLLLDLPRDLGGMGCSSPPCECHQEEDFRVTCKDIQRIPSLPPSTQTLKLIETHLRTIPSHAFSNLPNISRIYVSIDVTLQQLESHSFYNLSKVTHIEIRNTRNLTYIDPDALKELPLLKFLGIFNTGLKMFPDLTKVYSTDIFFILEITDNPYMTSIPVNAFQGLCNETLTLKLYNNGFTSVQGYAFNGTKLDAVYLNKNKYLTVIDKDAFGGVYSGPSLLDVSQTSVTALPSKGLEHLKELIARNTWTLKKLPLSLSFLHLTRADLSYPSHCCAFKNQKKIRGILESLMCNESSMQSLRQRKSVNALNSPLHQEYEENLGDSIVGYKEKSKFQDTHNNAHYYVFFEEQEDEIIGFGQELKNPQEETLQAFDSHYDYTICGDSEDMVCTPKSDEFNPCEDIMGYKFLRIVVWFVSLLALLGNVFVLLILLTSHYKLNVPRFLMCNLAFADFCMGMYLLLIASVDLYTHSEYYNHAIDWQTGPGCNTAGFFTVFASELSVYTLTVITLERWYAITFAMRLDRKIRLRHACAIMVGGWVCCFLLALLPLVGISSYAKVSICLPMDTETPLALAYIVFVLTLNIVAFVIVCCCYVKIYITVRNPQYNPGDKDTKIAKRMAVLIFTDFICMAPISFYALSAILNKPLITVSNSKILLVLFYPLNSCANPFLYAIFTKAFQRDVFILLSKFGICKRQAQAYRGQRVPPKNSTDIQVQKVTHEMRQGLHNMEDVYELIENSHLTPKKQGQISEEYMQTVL
How it was run: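 Antagonist mode: compound-treated TSHR-expressing HEK293 cells were stimulated with 1.5 ng/mL TSH (final) in presence of Ro20-1724 for 30 min at RT. HTRF cAMP detection after 1 h; each compound tested at 15 concentrations, triplicate.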

[16] = qHTS assay to identify small molecule agonists of the sonic hedgehog signaling (Shh) pathway - cell viability counter screen (AID 1259366); note: nearly all actives have a fitted effect of over 50% in size; note: potency is the fitted concentration of half-maximal effect
How it was run: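 Cytotoxicity counter screen: CellTiter-Fluor reagent added after 23 h compound exposure, then 1 h at 37C and fluorescence read. Cells were 3T3 Gli1-Luc, seeded 2,000 per well and dosed 4 h post-plating.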

[17] = qHTS assay to identify small molecule antagonists of the sonic hedgehog signaling (Shh) pathway (AID 1259369; calls by dose curve; note: nearly all actives have a fitted effect of over 45% in size; note: potency is the fitted concentration of half-maximal effect)
How it was run: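 Luminescence readout: firefly Luc under Gli1 response element in 3T3Gli1-Luc cells (NIH/3T3 clone). Antagonist mode, stimulation by conditioned medium; compound exposure 24hr at 37 C, 5% CO2.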

[18] = target: Estrogen receptor beta (Homo sapiens) (UniProt Q92731); test: qHTS assay to identify small molecule antagonists of the estrogen receptor beta (ER-beta) signaling pathway (AID 1259378; active = well fitted inhibition curve with a large enough effect in the signal ratio in the repeat runs, not every such curve was filed as active; the % refers to the signal ratio; note: potency is the fitted concentration of half-maximal effect)
How it was run: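 Antagonist mode: compounds added to beta-lactamase reporter HEK293T ER-beta-UAS cells stimulated with E2 (1nM final), 16 hr at 37C. LiveBLAzer B/G FRET substrate, 2 hours room temperature, fluorescence read-out.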

[19] = target: Androgen receptor (Homo sapiens) (UniProt P10275); test: qHTS assay to identify small molecule antagonists of the androgen receptor (AR) signaling pathway using the MDA cell line in the presence of 0.5 nM R1881 (AID 1259243); note: nearly all actives have a fitted effect of over 50% in size
Sequence of Androgen receptor (Homo sapiens) (P10275 whole entry, looked up): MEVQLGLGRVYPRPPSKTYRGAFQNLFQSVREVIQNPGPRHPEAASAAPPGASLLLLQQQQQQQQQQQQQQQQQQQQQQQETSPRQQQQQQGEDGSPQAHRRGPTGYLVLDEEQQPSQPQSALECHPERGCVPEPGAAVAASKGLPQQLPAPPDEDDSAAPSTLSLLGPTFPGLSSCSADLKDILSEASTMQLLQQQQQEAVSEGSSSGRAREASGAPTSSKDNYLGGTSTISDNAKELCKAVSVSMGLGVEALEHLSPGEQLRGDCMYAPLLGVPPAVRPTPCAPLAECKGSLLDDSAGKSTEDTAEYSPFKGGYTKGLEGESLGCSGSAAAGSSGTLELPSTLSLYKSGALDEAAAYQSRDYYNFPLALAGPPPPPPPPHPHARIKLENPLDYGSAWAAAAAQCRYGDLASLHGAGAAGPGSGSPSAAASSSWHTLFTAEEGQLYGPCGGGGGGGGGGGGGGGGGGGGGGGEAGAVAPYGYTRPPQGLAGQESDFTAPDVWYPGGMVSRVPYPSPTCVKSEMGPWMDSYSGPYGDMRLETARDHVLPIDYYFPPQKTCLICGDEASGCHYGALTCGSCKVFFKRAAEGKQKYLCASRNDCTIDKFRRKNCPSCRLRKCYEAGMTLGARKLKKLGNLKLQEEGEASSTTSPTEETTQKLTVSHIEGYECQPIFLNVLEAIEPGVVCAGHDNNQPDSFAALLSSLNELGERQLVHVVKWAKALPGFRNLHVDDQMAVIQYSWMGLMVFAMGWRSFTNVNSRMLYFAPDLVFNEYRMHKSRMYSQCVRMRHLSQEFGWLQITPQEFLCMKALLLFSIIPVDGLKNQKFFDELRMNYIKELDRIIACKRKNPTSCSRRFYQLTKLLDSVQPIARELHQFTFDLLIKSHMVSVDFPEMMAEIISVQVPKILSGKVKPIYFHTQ
How it was run: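 MDA-kb2, MMTV-luc (AR/GR elements); 3,000 cells/well; cpd + 0.5 nM R1881 final; 16 hr 37C, 0% CO2; ONE-Glo 30 min RT; luminescence.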

[20] = target: Androgen receptor (Homo sapiens) (UniProt P10275); test: qHTS assay to identify small molecule agonists of the androgen receptor (AR) signaling pathway in the presence of an antagonist (AID 1259381; calls by dose curve; note: potency is the fitted concentration of half-maximal effect; nearly all actives have a fitted effect of over 15% in size)
How it was run: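 Luciferase read-out (ONE-Glo, 30min room temperature) in MDA-kb2 MMTV-reporter cells; agonist mode run in presence of AR antagonist nilutamide, 3.0uM final. Compounds tested as 15-point series, 16hr exposure at 37C, 0% CO2.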

Measured: Potency

CC(=O)Oc1ccc(C2(c3ccc(OC(C)=O)cc3)C(=O)Nc3ccccc32)cc1
inactive: [2] | [3] | [4] | [5] | [6] | [7] | [8] | [9] | [10] | [12]
active: [1] 0.168 µM | [11] 668 nM

Cc1cc2c(C(C)C)c(O)c(O)c(C=O)c2c(O)c1-c1c(C)cc2c(C(C)C)c(O)c(O)c(C=O)c2c1O
active: [13] 29.8 µM | [8] 13.3 µM | [9] 23.7 µM
inactive: [1] | [2] | [3] | [4] | [6] | [10] | [14] | [15]

CN(Cc1cc(Br)cc(Br)c1N)C1CCCCC1
inactive: [1] | [2] | [3] | [4] | [16] | [5] | [6] | [17] | [7] | [18] | [13] | [9] | [10] | [14] | [11] | [12]
active: [15] 29.8 µM

CCCCCCCCCCCCCCNCCO
active: [8] 26.6 µM | [15] 23.7 µM
inactive: [1] | [2] | [3] | [4] | [5] | [6] | [17] | [9] | [10] | [14] | [11] | [12]

O=C(Oc1ccccc1)c1cccc(C(=O)Oc2ccccc2)c1
inactive: [19] | [16] | [5] | [17] | [13] | [9] | [14] | [15] | [11]
active: [3] 88.5 nM | [6] 2.29 µM | [20] 644 nM

CCOC(=O)[C@@](C)(N)Cc1ccc(O)c(O)c1
inactive: [1] | [2] | [3] | [4] | [16] | [13] | [8] | [9] | [10] | [14] | [15] | [11] | [12]

C[C@@]12C(=O)OC(=O)[C@]1(C)C1CCC2O1
inactive: [2] | [3] | [6] | [10] | [11] | [12]
active: [1] 6.68 µM | [5] 3.76 µM | [17] 1.68 µM

CCCCCCCCCCc1ccccc1
inactive: [1] | [3] | [4] | [16] | [5] | [6] | [17] | [13] | [8] | [9] | [10] | [11] | [12]

CC(C)(C)C1=CC(=O)C=C(C(C)(C)C)C1=O
inactive: [1] | [3] | [4] | [16] | [5] | [6] | [17] | [7] | [18] | [13] | [8] | [9] | [10] | [11]

CCOC(=O)N1CCC(=C2c3ccc(Cl)cc3CCc3cccnc32)CC1
inactive: [3] | [4] | [5] | [6] | [7] | [10] | [11]
active: [1] 61.1 µM | [16] 61.1 µM | [17] 43.3 µM and 13.3 µM | [18] 15.4 µM | [8] 48.6 µM and 26.6 µM | [9] 54.5 µM

O=C1OC(=O)c2ccc3c4c(ccc1c24)C(=O)OC3=O
inactive: [1] | [3] | [4] | [16] | [5] | [6] | [17] | [18] | [13] | [8] | [9] | [10] | [14] | [15] | [11] | [12]

Brc1ccccn1
inactive: [1] | [3] | [4] | [16] | [5] | [6] | [17] | [7] | [18] | [13] | [8] | [9] | [10] | [15] | [11] | [12]

C1CC(COCC2CO2)CCC1COCC1CO1 (centres undefined)
inactive: [1] | [3] | [4] | [16] | [5] | [6] | [17] | [13] | [9] | [10] | [14] | [15] | [11]

CCCCCCCC(C)=O
inactive: [1] | [3] | [4] | [16] | [5] | [6] | [17] | [7] | [18] | [13] | [8] | [9] | [10] | [14] | [15] | [11] | [12]

COc1ccc(C#N)cc1
inactive: [1] | [3] | [4] | [16] | [5] | [6] | [17] | [13] | [9] | [10] | [14] | [15] | [11] | [12]

c1ccc(Nc2cccc3ccccc23)cc1
active: [17] 30.6 µM | [18] 31 µM and 54.5 µM | [8] 54.5 µM
inactive: [1] | [3] | [4] | [16] | [5] | [6] | [7] | [13] | [10] | [14] | [15] | [11]
